Screening data from PubChem BioAssay.
JMJD2C inh: blocks human GASC-1 demethylase activity; Q9H3R0; GST-JMJD2C(1-420) H3K9me3 demethylation, DELFIA europium; inhibition, % at 2.35 µM; actives 0.069% (n = 330,000); AID 2099;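 active means more than half of a compound's replicate wells show inhibition beyond 50%, single wells judged on their own value; inconclusive means some, but no more than half, of replicates pass 50% inhibition; inactive means no replicate passes 50% inhibition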;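 further: signal counts dimethyl H3K9 product captured on neutravidin plate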
Target sequence (Q9H3R0 1-420 limits assumed): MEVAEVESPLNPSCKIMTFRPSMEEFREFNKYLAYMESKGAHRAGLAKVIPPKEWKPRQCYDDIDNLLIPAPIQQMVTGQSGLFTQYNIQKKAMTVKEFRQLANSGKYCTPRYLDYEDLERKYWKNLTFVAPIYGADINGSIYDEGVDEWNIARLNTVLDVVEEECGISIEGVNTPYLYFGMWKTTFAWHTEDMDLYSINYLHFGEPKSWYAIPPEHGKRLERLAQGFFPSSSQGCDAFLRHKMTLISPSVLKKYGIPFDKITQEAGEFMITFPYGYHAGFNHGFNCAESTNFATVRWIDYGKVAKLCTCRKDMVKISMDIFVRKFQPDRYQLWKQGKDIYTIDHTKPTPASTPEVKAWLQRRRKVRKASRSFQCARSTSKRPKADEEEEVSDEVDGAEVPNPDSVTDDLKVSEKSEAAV
SMARCA2 activ: increases SMARCA2 function in MMTV reporter cells | AID 652017 | MG213 cells, MMTV-luciferase reporter, dexamethasone, overnight | activation, % at 9.1 µM | actives 1% (n = 370,000); in the data active means activation above about 7.8%
ALR inh: inhibitors of human sulfhydryl oxidase ALR; P55789; purified ALR, DTT oxidation, H2O2 HRP-luminol luminescence; inhibition, % (concentration not given with the values); actives 3.8% (n = 290,000); AID 485317;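 active means mean replicate inhibition above about 79%, with every replicate also reaching it, limit read from the data; inconclusive means only one of the two criteria met; inactive means mean below limit and not every replicate reaching it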
Target sequence (P55789 whole entry, looked up): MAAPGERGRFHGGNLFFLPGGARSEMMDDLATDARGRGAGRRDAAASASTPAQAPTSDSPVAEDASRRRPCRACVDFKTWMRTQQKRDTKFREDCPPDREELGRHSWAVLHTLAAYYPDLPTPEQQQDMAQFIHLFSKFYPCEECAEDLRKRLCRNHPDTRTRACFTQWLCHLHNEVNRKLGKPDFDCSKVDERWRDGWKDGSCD
MIN6 prolif: induces beta-cell replication in MIN6 cells; MIN6 cells proliferation, ATPlite luminescence, 48 h; cells starved in 0.2% serum; 100% = growth in 10% serum; proliferation, % at 10 µM; actives 0.29% (n = 330,000);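 active means compounds whose signal lies at least 3.5 SD above the mean of all wells on their plate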
Exocytosis inh: blocks lytic granule exocytosis. TALL-104 LAMP-1 surface exposure, flow cytometry; cells stimulated with thapsigargin and PMA. inhibition, % at 10 µM. actives 0.66% (n = 360,000);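 active means inhibition above about 55%, limit read from the data; inconclusive means no clear call, values can overlap the other calls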
PfM18AAP inh: PfM18AAP enzyme inhibition. recombinant PfM18AAP, H-Glu-NHMec fluorogenic cleavage. inhibition, % at 7.35 µM. actives 1.2% (n = 290,000);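 active means inhibition above the campaign mean inhibition over all tested compounds plus 3 SD, cut at about 28% in these data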
Numbers stand for hits. Sampled rows, rich in hits. Any-hit rate of the full collection: about 5.4%.

Results for O=C(CSc1nnc(-c2ccc3c(c2)OCCO3)o1)N1CCCC1 ?
JMJD2C inh: inactive; SMARCA2 activ: inactive; ALR inh: 99; MIN6 prolif: inactive; Exocytosis inh: inactive; PfM18AAP inh: inactive

How did O=C(CSCc1cnn(-c2ccccc2)c1-n1cccc1)NCc1ccccn1 do in these assays?
JMJD2C inh: inactive; SMARCA2 activ: inactive; ALR inh: 81; MIN6 prolif: inactive; Exocytosis inh: inactive; PfM18AAP inh: inactive

How did COC(=O)[C@]1(Sc2ccc(OC)cc2)CC(=O)N[C@@H]1c1ccccc1 do in these assays?
SMARCA2 activ: inactive; Exocytosis inh: inactive

How did C[C@H](O)[C@@H]1CN2CCc3c([nH]c4cccc(-c5ccccc5)c34)[C@@H]2C[C@@H]1N(C)CC1CCCCC1 do in these assays?
SMARCA2 activ: inactive

What do the screens show for `Cc1oc(=O)c(NC(=O)c2ccccc2)cc1C(=O)c1ccccc1`?
JMJD2C inh: inactive; SMARCA2 activ: inactive; ALR inh: inactive; MIN6 prolif: inactive; Exocytosis inh: 75; PfM18AAP inh: inactive

How did COc1cc(/C=C/CN2CCC(CO)(CC3CCCCO3)CC2)ccc1O (configuration not stated) do in these assays?
JMJD2C inh: inactive; SMARCA2 activ: inactive; ALR inh: 91.7; MIN6 prolif: inactive; Exocytosis inh: inactive; PfM18AAP inh: inactive

How did COc1ccc2[nH]c(C)c(-c3csc(N)n3)c2c1 do in these assays?
JMJD2C inh: inactive; SMARCA2 activ: inactive; ALR inh: 98.7; MIN6 prolif: inactive; Exocytosis inh: inactive; PfM18AAP inh: inactive

Results for COc1cc(OC)c2ccc(=O)oc2c1C(CCN1CCCCC1)c1ccc(N(C)C)cc1 (configuration not stated) ?
JMJD2C inh: inactive; SMARCA2 activ: inactive; ALR inh: 98.6; MIN6 prolif: inactive; Exocytosis inh: inactive

What do the screens show for `Cc1cccc(N2CCC(N=CN(C)C)=N2)c1`?
JMJD2C inh: inactive; SMARCA2 activ: inactive; ALR inh: 99; MIN6 prolif: inactive; Exocytosis inh: inactive; PfM18AAP inh: inactive

What do the screens show for `O=C(NC(=S)N1CCN(c2ccccc2)CC1)c1c(F)cccc1F`?
JMJD2C inh: inactive; SMARCA2 activ: inactive; ALR inh: 99; MIN6 prolif: inactive; Exocytosis inh: inactive; PfM18AAP inh: inactive

How did CCN(CC)c1ccc(/C=N/N2CCOCC2)cc1 do in these assays?
JMJD2C inh: inactive; SMARCA2 activ: inactive; ALR inh: 98.6; MIN6 prolif: inactive; Exocytosis inh: inactive; PfM18AAP inh: inactive

Results for COc1cccc(-c2cc(N)nn2C(=O)Nc2ccc(Cl)cc2)c1 ?
JMJD2C inh: inactive; SMARCA2 activ: inactive; ALR inh: 99.8; MIN6 prolif: inactive; Exocytosis inh: inactive; PfM18AAP inh: inactive

What do the screens show for `CCN(Cc1ccccc1)c1ccc(/C=N/NC(=O)c2cccc(S(=O)(=O)N3CCOCC3)c2)cc1`?
JMJD2C inh: inactive; SMARCA2 activ: inactive; ALR inh: inactive; MIN6 prolif: inactive; Exocytosis inh: inactive; PfM18AAP inh: inactive

How did COc1ccc(C)c2sc(N(CCN(C)C)C(=O)/C=C/c3cccs3)nc12 do in these assays?
JMJD2C inh: inactive; SMARCA2 activ: inactive; ALR inh: inactive; MIN6 prolif: inactive; Exocytosis inh: inactive; PfM18AAP inh: inactive

How did COC(=O)COc1cccc2c(=O)n(CC(=O)N3CCCc4ccccc43)ccc12 do in these assays?
JMJD2C inh: inactive; SMARCA2 activ: inactive; ALR inh: 89; MIN6 prolif: inactive; Exocytosis inh: inactive; PfM18AAP inh: inactive

How did COC(=O)Nc1ccc2c(c1)OCO2 do in these assays?
JMJD2C inh: inactive; SMARCA2 activ: inactive; MIN6 prolif: inactive; Exocytosis inh: inactive; PfM18AAP inh: inactive

What do the screens show for `OCCCn1c(-c2ccccc2)csc1=Nc1ccccc1`?
JMJD2C inh: inactive; SMARCA2 activ: inactive; ALR inh: inactive; MIN6 prolif: inactive; Exocytosis inh: inactive; PfM18AAP inh: inactive

Results for CC(=O)Nc1ccc(S(=O)(=O)Nc2ncccn2)cc1 ?
JMJD2C inh: inactive; SMARCA2 activ: inactive; ALR inh: inactive; MIN6 prolif: inactive; Exocytosis inh: inactive; PfM18AAP inh: inactive

Results for Cc1cccc(N/N=C2/COC(C)(C)CC2=O)c1 ?
JMJD2C inh: inactive; SMARCA2 activ: 7.9; ALR inh: 93; MIN6 prolif: inactive; Exocytosis inh: inactive; PfM18AAP inh: inactive

Results for CCOC(=O)N1CCN(C(=O)C[C@@H]2C(=O)N(Cc3ccc(OC)cc3)/C3=C/CCCCC[C@@]32C(=O)OCC)CC1 ?
SMARCA2 activ: inactive

Results for CC(Nc1ccc2c(c1)OCCO2)C(=O)Nc1ccc2c(c1)OCO2 (configuration not stated) ?
JMJD2C inh: inactive; SMARCA2 activ: inactive; ALR inh: 96; MIN6 prolif: inactive; Exocytosis inh: inactive; PfM18AAP inh: inactive

Results for CN(CCO)C1CN(Cc2cn(Cc3ccccc3C(F)(F)F)nn2)S(=O)(=O)C1 (configuration not stated) ?
SMARCA2 activ: inactive

What do the screens show for `Cc1nn(-c2ccccc2)c2sc(C(=O)NC3CCCc4ccccc43)cc12` (configuration not stated)?
SMARCA2 activ: inactive

Results for CN1C(=O)c2cc(NC(=O)Cc3cccs3)ccc2OC[C@@H]2O[C@@H](CC(=O)N[C@H]3CCN(Cc4ccccc4)C3)CC[C@@H]21 ?
SMARCA2 activ: inactive

What do the screens show for `CCCCCCC(=O)N(O)C1CC(=O)N(c2ccc(F)cc2)C1=O` (configuration not stated)?
JMJD2C inh: inactive; SMARCA2 activ: inactive; ALR inh: inactive; MIN6 prolif: inactive; Exocytosis inh: inactive; PfM18AAP inh: inactive

How did O=C(NCC(c1ccco1)N1CCc2ccccc21)c1ccccc1F (configuration not stated) do in these assays?
JMJD2C inh: inconclusive; SMARCA2 activ: inactive; ALR inh: 98; MIN6 prolif: inactive; Exocytosis inh: inactive

Results for C=CCN1C[C@H](COC(=O)CSc2ccccc2)Oc2cccc(F)c2S1(=O)=O ?
SMARCA2 activ: inactive

How did COc1ccc(/C=C2\SC(=N)N(c3nccs3)C2=O)cc1OC do in these assays?
JMJD2C inh: inactive; SMARCA2 activ: inactive; ALR inh: inactive; MIN6 prolif: inactive; Exocytosis inh: inactive; PfM18AAP inh: inactive

How did O=C(Nc1ccccc1C(=O)O)c1cccc(S(=O)(=O)Nc2ccc(Br)cc2)c1 do in these assays?
JMJD2C inh: inactive; SMARCA2 activ: inactive; ALR inh: 99; MIN6 prolif: inactive; Exocytosis inh: inactive; PfM18AAP inh: inactive

How did Cc1ccc(C(=O)NCCCc2ccccc2)c(Cl)c1 do in these assays?
JMJD2C inh: inactive; SMARCA2 activ: inactive; ALR inh: inactive; MIN6 prolif: inactive; Exocytosis inh: inactive; PfM18AAP inh: inactive

Results for COc1cc(/C=C/CN2CCN(CCC(C)C)C(CCO)C2)ccc1O (configuration not stated) ?
JMJD2C inh: inactive; SMARCA2 activ: inactive; ALR inh: 94.0; MIN6 prolif: inactive; Exocytosis inh: inactive; PfM18AAP inh: inactive

Results for Cc1ccc(OCc2cc(C(=O)N3CCCCCCC3)no2)cc1C ?
JMJD2C inh: inactive; SMARCA2 activ: inactive; ALR inh: inactive; MIN6 prolif: inactive; Exocytosis inh: inactive; PfM18AAP inh: inactive
